Most compounds without a hit are left out; they make up all but 4.2% or so of the library.
V-ATPase pH: yeast V-ATPase proton transport regulation by pHLuorin | S. cerevisiae, pHLuorin cytosolic pH fluorescence | response, % at 10 µM | 350,000 compounds, 0.37% hits; in the data active = response mostly above about 7.3%, no sharp cut-off; inactive = mostly below about 5.4%; note: actives read high
tim10-1 inh: tim10-1 yeast growth inhibition; S. cerevisiae tim10-1 ts strain growth, BacTiter-Glo, 24 h; inhibition, % at 20 µM; 330,000 compounds, 2.2% hits; AID 463190;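 active = inhibition of at least 40%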;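 note: mutant grown at 25 °C; 0% = DMSO wells with yeast and 100% = wells holding no yeast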
tim23-1 inh: growth inhibitors of tim23-1 mutant yeast | S. cerevisiae tim23-1 growth, BacTiter-Glo luminescence, 24 h | inhibition, % at 20 µM | 330,000 compounds, 1.3% hits | AID 463212;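 active = growth inhibition of the mutant yeast at or above 50%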;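 note: temperature-sensitive mutant grown at 25 °C; plate controls were DMSO-treated mutant yeast for no effect and medium wells lacking yeast for full effect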
TIM10 inh: inhibits growth of TIM10 yeast strain; S. cerevisiae TIM10 strain growth, BacTiter-Glo luminescence, 24 h; inhibition, % at 10 µM; 330,000 compounds, 1.4% hits;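 active = inhibition of 40% or more at the single tested concentration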;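 note: wild-type TIM10 isogenic control strain grown at permissive 25 °C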
NALP1 yeast inh: inhibitors of NALP1 inflammasome in yeast | inhibition, % at 10 µM | S. cerevisiae NALP1/ASC/caspase-1 growth, X-gal OD620, 72 h | 280,000 compounds, 0.61% hits | AID 2071; in the data active = inhibition mostly above about 24%, no sharp cut-off; inactive = mostly below about 32%
NLRP3 yeast inh: inhibitors of NALP3 inflammasome in yeast. inhibition, % at 10 µM. 330,000 compounds, 0.39% hits. Yeast reconstituted NLRP3/ASC/caspase-1, beta-gal luminescence, 24 h;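 active = inhibition of 50% or more; inactive = inhibition below 50%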;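 note: plate controls were induced DMSO wells for no effect and uninduced yeast grown without galactose for full effect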
NALP3 confirm: confirmation of NALP3 inhibitors in yeast; shares compounds with NLRP3 yeast inh; 1,300 compounds, 81% hits; yeast expressing human NALP3, luminescence; inhibition, % at 10 µM; in the data active = inhibition above about 48%
Casp1 ASC ctr: counter-screen for NALP3 inhibitors: yeast caspase-1-ASC | shares compounds with NLRP3 yeast inh | yeast expressing Caspase-1-ASC, luminescence counter screen | inhibition, % at 10 µM | 1,000 compounds, 66% hits | AID 488784
NALP3 yeast rt: confirmation retest of NALP3 inhibitors in yeast. shares compounds with NLRP3 yeast inh. yeast expressing human NALP3, luminescence read-out. inhibition, % at 10 µM. 1,000 compounds, 53% hits. AID 488794
tim10-1 conf: confirmation of tim10-1 mutant yeast growth inhibitors | shares compounds with tim10-1 inh | 7,400 compounds, 56% hits | S. cerevisiae tim10-1 ts strain growth, BacTiter-Glo, 24 h | inhibition, % at 20 µM;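 active = inhibition of yeast growth at or above a set limit in either of two repeat tests at 20 µM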;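 note: tim10-1 mutant grown at permissive 25 °C to find synthetic lethal compounds; 0% = DMSO yeast wells and 100% = medium wells without yeast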
TIM10 conf: confirmation of TIM10 yeast growth inhibitors; shares compounds with TIM10 inh; S. cerevisiae tim10 strain growth, BacTiter-Glo luminescence, 24 h; inhibition, % at 10 µM; 4,600 compounds, 63% hits; AID 463215;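 active = inhibition of yeast growth at or above a set limit in either of two replicates at 10 µM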;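 note: this counterscreen used the strain with wild-type TIM10; 0% = yeast with DMSO and 100% = medium wells lacking yeast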
tim23-1 conf: tim23-1 yeast growth inhibition, confirmed; S. cerevisiae tim23-1 growth, BacTiter-Glo luminescence, 24 h; shares compounds with tim23-1 inh; 4,400 compounds, 83% hits; AID 463218; inhibition, % at 20 µM;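 active = inhibition above about 39% in either of two replicate wells at 20 µM, limit read from the data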;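 note: temperature-sensitive tim23-1 mutant grown at 25 °C; 0% = DMSO wells with yeast and 100% = medium wells without yeast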
* marks the source's active call; other numbers are inactive results; . = not tested or not shown. Cut-off read from the data, not from the text of the source, unless noted: active = inhibition above about 50%; inactive = the rest.

SMILES	V-ATPase pH	tim10-1 inh	tim23-1 inh	TIM10 inh	NALP1 yeast inh	NLRP3 yeast inh	NALP3 confirm	Casp1 ASC ctr	NALP3 yeast rt	tim10-1 conf	TIM10 conf	tim23-1 conf
Cc1ccc(Sc2ncccc2[N+](=O)[O-])cc1	1	8	6	-18	11	-9	.	.	.	.	.	.
C[C@H](CO)N1C[C@H](C)[C@@H](CN(C)S(=O)(=O)c2cccs2)Oc2ccc(NS(=O)(=O)c3ccc(F)cc3)cc2C1=O	0	-4	-3	-2	.	11	.	.	.	.	.	.
CCOC(=O)C1=C(C(=O)OCC)N(Cc2ccccc2)CCC1=O	-1	.	.	.	.	.	.	.	.	.	.	.
COc1cc(C=O)c(Br)cc1OCC(=O)NCCc1ccccc1	-2	34	25	16	-12	-112	-19	.	.	.	.	.
COc1ccc(-c2csc(NC(=O)c3ccc(C(C)(C)C)cc3)c2C(=O)O)cc1	-1	84*	85*	73*	.	87*	86*	95*	86*	83*	92*	90*
O=C(OCn1nnc2ccccc2c1=O)c1ccc(O)cc1	3	30	13	-8	0	7	.	.	.	.	.	.
CN1CCN(C(=O)c2cc(COc3c(F)cccc3F)on2)CC1c1ccccc1 (configuration not stated)	-2	42*	63*	52*	11	84*	88*	85*	84*	21	53*	50*
c1ccc2[nH]c(-c3ccncc3)nc2c1	-3	-18	8	-5	14	13	.	.	.	.	.	.
CCN1C(=O)/C(=C/C=C2/SCCN2C)SC1=S	-4	-13	2	-11	4	50	33	.	.	.	.	.
O=C(N/N=C/c1ccccc1)c1c(O)c2ccccc2[nH]c1=O	-1	-31	73*	11	7	55*	65*	.	.	.	.	10
O=C(Nc1nccs1)c1ccc(Cl)s1	-2	25	70*	30	1	51*	70*	60*	50	.	.	57*
O=C(Nc1ccc(-c2cn3ccccc3n2)cc1)c1cccs1	0	-4	62*	42*	0	57*	76*	72*	62*	.	26	71*
CCn1c(SCCN2CCOCC2)nc2c1c(=O)n(C)c(=O)n2C	1	13	8	-7	15	24	.	.	.	.	.	.
Cn1c(N2CCC(C(N)=O)CC2)nc2c1c(=O)n(Cc1ccc(Cl)cc1)c(=O)n2C	-2	13	8	9	6	20	.	.	.	.	.	.
CCSc1nsc(NC(=O)Nc2cccc(F)c2)n1	-1	61*	78*	69*	11	50*	78*	47	85*	72*	60*	84*
COc1ccccc1N(C)S(=O)(=O)c1ccc(C)c(C(=O)Nc2nccs2)c1	0	26	32	4	.	2	.	.	.	.	.	.
CNc1nc(N)c([N+](=O)[O-])c(Nc2cccc(F)c2)n1	-1	52*	80*	67*	8	75*	86*	78*	56*	48*	79*	79*
COc1ccc(OC)c(C(C[N+](=O)[O-])c2c(C)cc3ccccn23)c1 (configuration not stated)	3	45*	85*	66*	27	64*	44	67*	37	61*	82*	91*
O=C(Nc1scc(-c2ccc(Br)cc2)c1C(=O)O)c1ccccc1F	-2	74*	88*	74*	.	82*	91*	.	.	82*	91*	89*
CC(C)/C(C=O)=C(/NC1CCCCC1)c1ccccc1	0	10	27	18	.	1	.	.	.	.	.	.

Source: PubChem BioAssay (several laboratories)
